Each compound was assayed on Bacillus 1 (Bacillus foraminis) (assay: relative growth (AUC of 72 h growth curve relative to DMSO control, dAUC) (ratio); higher = more growth (less inhibition), active = hit call of the paper). Settings: 20 µM;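 active = growth AUC significantly below the DMSO wells by Dunnett test; inactive = the rest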.
Experimental: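 Environmental bacterial isolates (Iceland stream sediment and Silwood Park soil) and whole stream-sediment communities were grown in LB from a 1:100 dilution with each pesticide at 20 µM (1% DMSO). A600 was read hourly for 72 h and the area under a spline-fitted growth curve (AUC) was computed. dAUC is the mean AUC of 3 biological replicates divided by the mean AUC of the DMSO controls. Significance was tested by Dunnett's test against the DMSO control.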

| Compound | relative growth |
| --- | --- |
| CCCN(CCOc1c(Cl)cc(Cl)cc1Cl)C(=O)n1ccnc1 | 1.07 (inactive) |
| COc1cc(OC)nc(NC(=O)NS(=O)(=O)c2ncccc2C(=O)N(C)C)n1 | 1.08 (inactive) |
| CC1(C(=O)Nc2ccc(O)c(Cl)c2Cl)CCCCC1 | 1.01 (inactive) |
| Cc1ccc(/N=C/N(C)/C=N/c2ccc(C)cc2C)c(C)c1 | 1.01 (inactive) |
| ClC1C(Cl)C(Cl)C(Cl)C(Cl)C1Cl (configuration not stated) | 1.11 (inactive) |
| C[N+]1(C)CCCCC1 | 1.04 (inactive) |
| CCCCN(CCCC)SN(C)C(=O)Oc1cccc2c1OC(C)(C)C2 | 1.03 (inactive) |
| Cc1cc(C(C#N)c2ccc(Cl)cc2)c(Cl)cc1NC(=O)c1cc(I)cc(I)c1O (configuration not stated) | 0.695 (inactive) |
| COCC(C)N(C(=O)CCl)c1c(C)csc1C (configuration not stated) | 0.948 (inactive) |
| COP(=S)(OC)SCN1C(=O)c2ccccc2C1=O | 1.04 (inactive) |
| COP(=S)(OC)Oc1nc(Cl)c(Cl)cc1Cl | 1.08 (inactive) |
| CCCN(CCC)C(=O)SCc1ccccc1 | 0.998 (inactive) |
| CC[C@H](C)[C@H]1O[C@]2(C=C[C@@H]1C)C[C@@H]1C[C@@H](C/C=C(\C)[C@@H](O[C@H]3C[C@H](OC)[C@@H](O[C@H]4C[C@H](OC)[C@@H](O)[C@H](C)O4)[C@H](C)O3)[C@@H](C)/C=C/C=C3\CO[C@@H]4[C@H](O)C(C)=C[C@@H](C(=O)O1)[C@]34O)O2.CO[C@H]1C[C@H](O[C@H]2[C@H](C)O[C@@H](O[C@@H]3/C(C)=C/C[C@@H]4C[C@@H](C[C@]5(C=C[C@H](C)[C@@H](C(C)C)O5)O4)OC(=O)[C@@H]4C=C(C)[C@@H](O)[C@H]5OC/C(=C\C=C\[C@@H]3C)[C@]54O)C[C@@H]2OC)O[C@@H](C)[C@@H]1O | 0.944 (inactive) |
| CC(Oc1ccc(Oc2ncc(C(F)(F)F)cc2Cl)cc1)C(=O)O (configuration not stated) | 1 (inactive) |
| CON(C)C(=O)Nc1ccc(Cl)c(Cl)c1 | 1.04 (inactive) |
| CC(C)OC(=O)C(C(=O)OC(C)C)=C1SCCS1 | 1.05 (inactive) |
| CCC(=O)Nc1ccc(Cl)c(Cl)c1 | 0.957 (inactive) |
| OC(Cn1cncn1)(c1ccc(F)cc1)c1ccccc1F (configuration not stated) | 1.07 (inactive) |
| CCOC(=O)OC1=C(c2cc(C)ccc2C)C(=O)N[C@]12CC[C@@H](OC)CC2 | 1.03 (inactive) |
| CC1(C)C(C=C(Cl)Cl)C1C(=O)OC(C#N)c1cccc(Oc2ccccc2)c1 (configuration not stated) | 1.11 (inactive) |
| O=C(Nc1ccc(F)cc1F)c1cccnc1Oc1cccc(C(F)(F)F)c1 | 1.07 (inactive) |
| N#Cc1sc2c(=O)c3ccccc3c(=O)c=2sc1C#N | 0.97 (inactive) |
| CS(=O)(=O)c1cc(C(F)(F)F)ccc1C(=O)c1cnoc1C1CC1 | 1.02 (inactive) |
| Cc1cccc2sc3nncn3c12 | 1.03 (inactive) |
| O=C(Nc1ccccc1-c1ccc(Cl)cc1)c1cccnc1Cl | 1.01 (inactive) |
| CC(C)NC(=O)N1CC(=O)N(c2cc(Cl)cc(Cl)c2)C1=O | 0.928 (inactive) |
| COCC(=O)N(c1c(C)cccc1C)[C@H](C)C(=O)OC | 1.06 (inactive) |
